We go through eight sequences from article PMC7862700, “An all-to-all approach to the identification of sequence-specific readers for epigenetic DNA modifications on cytosine”.

Common to all, as to test: DAPPL (digital affinity profiling via proximity ligation, sequencing); 10 mM Tris-HCl pH 7.5, 50 mM NaCl, 1 mM DTT, 4% glycerol, room temperature, 30 min; GST-TFs on glutathione beads, 16-mer random dsDNA library, 0.1% formaldehyde crosslink after washing; high values mean tight binding
Holding throughout (details): protein: recombinant; tags: N-terminal GST; dsDNA, one strand shown

The target of test [1] is T1, FLI1 (Homo sapiens, UniProt Q01543 1-452).
T1 sequence: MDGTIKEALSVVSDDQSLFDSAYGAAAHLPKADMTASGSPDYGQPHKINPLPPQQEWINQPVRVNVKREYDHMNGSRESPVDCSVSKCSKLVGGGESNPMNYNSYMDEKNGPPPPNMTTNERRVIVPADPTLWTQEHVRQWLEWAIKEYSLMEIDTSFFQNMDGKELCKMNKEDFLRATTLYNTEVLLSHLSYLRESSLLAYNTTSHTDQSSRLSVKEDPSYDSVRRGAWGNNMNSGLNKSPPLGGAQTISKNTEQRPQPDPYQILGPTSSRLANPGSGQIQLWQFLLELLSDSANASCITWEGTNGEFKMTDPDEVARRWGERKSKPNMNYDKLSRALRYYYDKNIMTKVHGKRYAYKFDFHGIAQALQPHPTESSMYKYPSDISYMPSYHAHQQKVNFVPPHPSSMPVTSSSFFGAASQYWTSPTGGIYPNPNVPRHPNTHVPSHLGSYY
In short, it runs like this: (§1)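 Binding signal is given per hexamer as its read frequency for a factor divided by its frequency in the tag-only sample. GST-fused human transcription factors were expressed in yeast, captured on glutathione beads, barcoded with DNA and pooled with that sample, then incubated with 200 nmole of a 16-mer random double-stranded DNA library in Tris/NaCl/DTT/glycerol buffer for 30 min at room temperature. The pools were then washed, crosslinked, proximity-ligated, amplified by PCR and sequenced on an Illumina NextSeq500.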

The target in test [2] is T2, ELK1 (Homo sapiens, UniProt P19419 1-428).
T2 sequence: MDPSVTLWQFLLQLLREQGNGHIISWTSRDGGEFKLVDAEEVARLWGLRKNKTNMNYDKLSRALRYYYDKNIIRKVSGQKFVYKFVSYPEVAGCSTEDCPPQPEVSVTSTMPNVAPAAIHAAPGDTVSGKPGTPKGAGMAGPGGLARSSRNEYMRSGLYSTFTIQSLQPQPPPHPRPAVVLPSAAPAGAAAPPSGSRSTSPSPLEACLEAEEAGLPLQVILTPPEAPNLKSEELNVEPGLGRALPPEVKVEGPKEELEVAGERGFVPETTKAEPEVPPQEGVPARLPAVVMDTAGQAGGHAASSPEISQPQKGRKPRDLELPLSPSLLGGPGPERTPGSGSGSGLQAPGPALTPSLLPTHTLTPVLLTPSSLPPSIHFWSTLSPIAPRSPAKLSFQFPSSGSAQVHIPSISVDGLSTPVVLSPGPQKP
A digest of the protocol: as §1

Test [3] addresses T3, GABPA (Homo sapiens, UniProt Q06546 1-454).
T3 sequence: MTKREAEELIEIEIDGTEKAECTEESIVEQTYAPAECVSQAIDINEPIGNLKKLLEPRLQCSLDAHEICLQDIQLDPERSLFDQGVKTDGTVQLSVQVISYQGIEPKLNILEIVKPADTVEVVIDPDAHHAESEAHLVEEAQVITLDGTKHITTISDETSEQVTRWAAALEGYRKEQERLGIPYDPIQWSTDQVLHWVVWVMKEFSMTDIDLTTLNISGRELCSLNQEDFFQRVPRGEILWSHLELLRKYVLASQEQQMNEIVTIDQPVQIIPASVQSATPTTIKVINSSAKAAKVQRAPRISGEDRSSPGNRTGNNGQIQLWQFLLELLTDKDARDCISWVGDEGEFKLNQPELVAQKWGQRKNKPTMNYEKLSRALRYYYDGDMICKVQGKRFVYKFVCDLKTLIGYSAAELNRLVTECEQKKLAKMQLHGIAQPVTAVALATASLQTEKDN
A digest of the protocol: as §1

Test [4] concerns the target T4, ERG (Homo sapiens, UniProt P11308 1-479).
T4 sequence: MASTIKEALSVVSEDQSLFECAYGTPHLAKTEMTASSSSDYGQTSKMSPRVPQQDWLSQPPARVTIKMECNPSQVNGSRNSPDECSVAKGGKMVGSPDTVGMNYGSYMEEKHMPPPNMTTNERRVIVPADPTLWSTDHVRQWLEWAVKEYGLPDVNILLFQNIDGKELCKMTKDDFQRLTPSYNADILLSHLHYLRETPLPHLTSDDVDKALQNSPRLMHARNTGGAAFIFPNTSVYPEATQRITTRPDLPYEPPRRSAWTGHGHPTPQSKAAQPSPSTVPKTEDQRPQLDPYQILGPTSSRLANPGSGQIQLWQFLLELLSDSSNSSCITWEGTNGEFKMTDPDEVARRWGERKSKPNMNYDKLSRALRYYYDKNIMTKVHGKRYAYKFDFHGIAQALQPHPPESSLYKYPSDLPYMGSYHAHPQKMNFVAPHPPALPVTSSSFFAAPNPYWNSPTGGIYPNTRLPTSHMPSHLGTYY
In short, it runs like this: as §1

The target of test [5] is ELF1 (Homo sapiens, UniProt P32519 1-619). A digest of the protocol:
as §1

Test [6] deals with T5, EHF (Homo sapiens, UniProt Q9NZC4 1-300).
T5 sequence: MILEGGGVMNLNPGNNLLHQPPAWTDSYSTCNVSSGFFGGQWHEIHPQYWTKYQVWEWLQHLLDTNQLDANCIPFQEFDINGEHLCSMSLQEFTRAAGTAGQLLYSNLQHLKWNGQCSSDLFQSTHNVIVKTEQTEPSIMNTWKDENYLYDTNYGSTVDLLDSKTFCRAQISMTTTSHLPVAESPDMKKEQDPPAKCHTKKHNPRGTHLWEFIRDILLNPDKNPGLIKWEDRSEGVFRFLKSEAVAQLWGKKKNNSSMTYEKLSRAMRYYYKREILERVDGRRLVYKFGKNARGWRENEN
A digest of the protocol: as §1

The target in test [7] is SPI1 (Homo sapiens, UniProt P17947 1-270). In short, it runs like this:
as §1

Test [8] deals with SPIB (Homo sapiens, UniProt Q01892 1-262). In short, it runs like this: as §1
For test [9], the target named is T6, ELK3 (Homo sapiens, UniProt P41970 1-407).
T6 sequence: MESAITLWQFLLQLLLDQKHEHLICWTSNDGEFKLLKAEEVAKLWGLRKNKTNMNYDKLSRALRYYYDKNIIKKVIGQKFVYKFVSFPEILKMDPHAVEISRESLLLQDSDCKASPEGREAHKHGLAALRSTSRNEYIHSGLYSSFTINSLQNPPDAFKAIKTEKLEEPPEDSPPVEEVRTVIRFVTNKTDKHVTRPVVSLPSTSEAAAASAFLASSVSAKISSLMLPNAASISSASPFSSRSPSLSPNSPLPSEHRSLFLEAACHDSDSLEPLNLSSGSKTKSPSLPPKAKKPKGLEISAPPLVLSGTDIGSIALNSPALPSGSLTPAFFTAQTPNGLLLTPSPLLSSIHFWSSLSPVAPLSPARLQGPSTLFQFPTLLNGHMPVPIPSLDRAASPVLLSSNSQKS
A digest of the protocol:
as §1

Sequence of SPIB (Q01892 whole entry): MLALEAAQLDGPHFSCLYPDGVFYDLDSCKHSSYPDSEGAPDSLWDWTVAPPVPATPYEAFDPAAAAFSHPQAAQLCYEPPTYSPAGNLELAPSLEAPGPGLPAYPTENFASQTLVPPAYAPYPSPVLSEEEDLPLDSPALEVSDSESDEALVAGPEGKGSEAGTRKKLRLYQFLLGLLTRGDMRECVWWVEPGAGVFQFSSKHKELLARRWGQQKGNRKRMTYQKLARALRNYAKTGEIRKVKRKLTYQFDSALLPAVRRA
Sequence of ELF1 (P32519 whole entry): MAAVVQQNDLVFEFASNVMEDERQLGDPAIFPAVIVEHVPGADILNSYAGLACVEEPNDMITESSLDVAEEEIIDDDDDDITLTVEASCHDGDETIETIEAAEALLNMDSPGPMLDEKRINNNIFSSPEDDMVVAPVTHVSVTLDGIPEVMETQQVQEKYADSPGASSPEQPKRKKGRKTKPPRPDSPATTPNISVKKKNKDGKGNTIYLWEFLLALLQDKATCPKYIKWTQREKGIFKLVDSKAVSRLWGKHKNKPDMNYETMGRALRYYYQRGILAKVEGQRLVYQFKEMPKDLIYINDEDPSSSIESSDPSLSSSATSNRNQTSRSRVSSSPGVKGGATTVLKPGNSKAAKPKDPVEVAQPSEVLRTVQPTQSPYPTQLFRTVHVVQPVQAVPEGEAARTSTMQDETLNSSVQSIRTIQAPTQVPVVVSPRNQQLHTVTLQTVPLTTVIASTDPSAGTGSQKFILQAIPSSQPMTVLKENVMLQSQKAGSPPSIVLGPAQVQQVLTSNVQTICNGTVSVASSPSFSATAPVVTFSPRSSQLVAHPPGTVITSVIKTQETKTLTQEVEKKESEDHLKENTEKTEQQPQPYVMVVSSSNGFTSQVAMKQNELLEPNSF

Consider AAACTC, for which the binding signal in test [1] was 1.29 fold enrichment (6-mer frequency, TF over GST control); in [2], 1.3 fold enrichment (6-mer frequency, TF over GST control); in [3], 1.15 fold enrichment (6-mer frequency, TF over GST control); in [4] it was 1.17 fold enrichment (6-mer frequency, TF over GST control); in test [5], 1.25 fold enrichment (6-mer frequency, TF over GST control); in [6], 1.24 fold enrichment (6-mer frequency, TF over GST control). The binding signal is 1.13 fold enrichment (6-mer frequency, TF over GST control) in test [7]; 1.18 fold enrichment (6-mer frequency, TF over GST control) in test [8]; 1.16 fold enrichment (6-mer frequency, TF over GST control) in [9].

For GCCCTA, the binding signal was 1.29 fold enrichment (6-mer frequency, TF over GST control) in test [1]; 1.24 fold enrichment (6-mer frequency, TF over GST control) in test [2]; 1.21 fold enrichment (6-mer frequency, TF over GST control) in test [3]; 1.15 fold enrichment (6-mer frequency, TF over GST control) in [4]; 1.19 fold enrichment (6-mer frequency, TF over GST control) in test [5]; 1.12 fold enrichment (6-mer frequency, TF over GST control) in [6]. The binding signal in test [7] is 1.19 fold enrichment (6-mer frequency, TF over GST control); in test [8] it was 1.28 fold enrichment (6-mer frequency, TF over GST control); in test [9], 1.19 fold enrichment (6-mer frequency, TF over GST control).

In the case of ACCGAT, the binding signal in test [1] is 1.14 fold enrichment (6-mer frequency, TF over GST control); in test [2], 1.12 fold enrichment (6-mer frequency, TF over GST control); in test [3], 1.2 fold enrichment (6-mer frequency, TF over GST control); in test [4], 1.07 fold enrichment (6-mer frequency, TF over GST control); in test [5], 1.17 fold enrichment (6-mer frequency, TF over GST control); in [6], 1.16 fold enrichment (6-mer frequency, TF over GST control). The binding signal in test [7] is 1.1 fold enrichment (6-mer frequency, TF over GST control); in test [8] it was 1.13 fold enrichment (6-mer frequency, TF over GST control); in test [9], 1.04 fold enrichment (6-mer frequency, TF over GST control).

On to AATATC, for which the binding signal in test [1] is 1.53 fold enrichment (6-mer frequency, TF over GST control); in [2] it was 1.55 fold enrichment (6-mer frequency, TF over GST control); in test [3], 1.66 fold enrichment (6-mer frequency, TF over GST control); in test [4], 1.66 fold enrichment (6-mer frequency, TF over GST control); in [5], 1.55 fold enrichment (6-mer frequency, TF over GST control); in test [6], 1.44 fold enrichment (6-mer frequency, TF over GST control). Also, the binding signal in test [7] is 1.51 fold enrichment (6-mer frequency, TF over GST control); in test [8], 1.52 fold enrichment (6-mer frequency, TF over GST control); in [9], 1.49 fold enrichment (6-mer frequency, TF over GST control).

As to GCACTA, the binding signal was 1.18 fold enrichment (6-mer frequency, TF over GST control) in [1]; 1.2 fold enrichment (6-mer frequency, TF over GST control) in test [2]; 1.23 fold enrichment (6-mer frequency, TF over GST control) in test [3]; 1.11 fold enrichment (6-mer frequency, TF over GST control) in test [4]; 1.16 fold enrichment (6-mer frequency, TF over GST control) in test [5]; 1.21 fold enrichment (6-mer frequency, TF over GST control) in test [6]. In addition, the binding signal is 1.19 fold enrichment (6-mer frequency, TF over GST control) in test [7]; 1.3 fold enrichment (6-mer frequency, TF over GST control) in test [8]; 1.23 fold enrichment (6-mer frequency, TF over GST control) in [9].

TCCTAA: the binding signal in [1] was 1.63 fold enrichment (6-mer frequency, TF over GST control); in [2], 1.34 fold enrichment (6-mer frequency, TF over GST control); in test [3] it was 1.41 fold enrichment (6-mer frequency, TF over GST control); in [4], 1.58 fold enrichment (6-mer frequency, TF over GST control); in test [5] it was 1.49 fold enrichment (6-mer frequency, TF over GST control); in test [6], 1.27 fold enrichment (6-mer frequency, TF over GST control). The binding signal was 1.43 fold enrichment (6-mer frequency, TF over GST control) in test [7]; 1.49 fold enrichment (6-mer frequency, TF over GST control) in test [8]; 1.43 fold enrichment (6-mer frequency, TF over GST control) in test [9].

On to TTTTGT, for which the binding signal in test [1] is 1.35 fold enrichment (6-mer frequency, TF over GST control); in test [2] it was 1.18 fold enrichment (6-mer frequency, TF over GST control); in test [3], 1.36 fold enrichment (6-mer frequency, TF over GST control); in test [4], 1.39 fold enrichment (6-mer frequency, TF over GST control); in test [5], 1.33 fold enrichment (6-mer frequency, TF over GST control); in [6] it was 1.33 fold enrichment (6-mer frequency, TF over GST control). The binding signal in test [7] is 1.43 fold enrichment (6-mer frequency, TF over GST control); in [8], 1.37 fold enrichment (6-mer frequency, TF over GST control); in test [9], 1.27 fold enrichment (6-mer frequency, TF over GST control).

For the sequence AAAGAC, the binding signal in [1] is 1.06 fold enrichment (6-mer frequency, TF over GST control); in test [2], 1.07 fold enrichment (6-mer frequency, TF over GST control); in test [3] it was 1.02 fold enrichment (6-mer frequency, TF over GST control); in test [4], 1.07 fold enrichment (6-mer frequency, TF over GST control); in [5] it was 1 fold enrichment (6-mer frequency, TF over GST control); in test [6] it was 1.05 fold enrichment (6-mer frequency, TF over GST control). Further, the binding signal in test [7] is 1.1 fold enrichment (6-mer frequency, TF over GST control); in test [8], 1.08 fold enrichment (6-mer frequency, TF over GST control); in test [9] it was 1.02 fold enrichment (6-mer frequency, TF over GST control).
